Source: PubChem (National Center for Advancing Translational Sciences (NCATS))
TRHR agonist = agonists of human TRH receptor; TRHR cells, calcium flux fluo-8, FDSS agonist mode; 360,000 compounds, 0.18% hits; P34981; activation, % at 2 µM; further: 0% is about no effect
Target sequence (P34981 whole entry, looked up): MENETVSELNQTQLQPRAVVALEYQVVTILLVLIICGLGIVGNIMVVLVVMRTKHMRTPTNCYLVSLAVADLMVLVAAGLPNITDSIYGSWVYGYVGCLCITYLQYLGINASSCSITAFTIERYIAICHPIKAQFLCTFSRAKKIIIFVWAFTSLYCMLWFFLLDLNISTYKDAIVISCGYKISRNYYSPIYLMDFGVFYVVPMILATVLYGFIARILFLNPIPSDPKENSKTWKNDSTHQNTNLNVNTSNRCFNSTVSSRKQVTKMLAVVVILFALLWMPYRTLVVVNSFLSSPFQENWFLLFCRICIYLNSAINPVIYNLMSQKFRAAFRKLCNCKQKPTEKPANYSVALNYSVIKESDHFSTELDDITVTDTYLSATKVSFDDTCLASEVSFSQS
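TRHR-expressing cells loaded with fluo-8 calcium dye; 23 nL library compound pin-transferred, kinetic FDSS fluorescence (Ex 480/Em 530) recorded about 180 s for agonist-induced calcium release, before a 10 nM TRH EC20 addition for potentiator mode.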
D1 ag = human D1 receptor agonism. activation, % at 2 µM. AID 504660. HEK293 T-REx D1 cells, calcium flux, agonist mode. P21728. 360,000 compounds, 1% hits; further: 0% is about no effect
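Agonism was scored from calcium flux recorded over 180 s (1 read/s) after pintool compound addition, following a 10-cycle baseline. Cells were inducible force-coupled HEK293 TREx D1, plated overnight at 30 C and loaded with no-wash calcium dye.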
D1 antag = human D1 dopamine receptor antagonism | 360,000 compounds, 3.2% hits | HEK293 TREx D1 cells, calcium flux, dopamine EC80; stronger effect = lower value | activity change, negative = inhibition, % at 10 µM; in the data active means activity change below about -30%; further: on the % scale 0 is the no-effect control and ±100 the full control effect
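HEK293 T-REx cells expressing inducible, force-coupled D1 receptor; no-wash Ca dye, 30–90 min RT. Cmpd → 180 s read at 1 Hz → EC80 DA → 180 s read.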
D1 potentiator = enhances dopamine response at the human D1 receptor | P21728 | HEK293 TREx D1 cells, calcium flux, dopamine EC20 potentiation | potentiation, % at 10 µM | 360,000 compounds, 0.036% hits | AID 504651; in the data active means potentiation above about 30%; further: 0% is about no effect
TRHR PAM = TRH receptor (human) allosteric enhancement. P34981. TRHR cells, fluo-8 calcium fluorescence, EC20 TRH enhancement. enhancement, % at 2 µM. 360,000 compounds, 0.66% hits. AID 493056; in the data active means enhancement above about 30%; further: 0% is about no effect
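TRHR-expressing cells loaded with fluo-8 calcium dye were read kinetically (ex 480/em 530) during compound addition, then stimulated with an EC20 of TRH (10 nM final). Enhancement of the Gq-mediated intracellular calcium response was scored.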
Active calls of the source: *; · = not tested or not shown; ! = not active in a repeat. Shown are actives, neighbours in structure and some others; about 4.6% of the full set was active somewhere. Unless noted, no stated cut-off is given here; in the data, active means activation above about 30%; inactive means the rest.

SMILES	TRHR agonist	D1 ag	D1 antag	D1 potentiator	TRHR PAM
Cc1cccc(-n2c(CNC(=O)Cc3ccccc3)n[nH]c2=S)c1	0	1	1	7	3
CC(C)CCNC(=O)C(=O)Nc1c2c(nn1-c1ccc(Cl)cc1)CSC2	0	-1	·	0	5
COc1ccc(NC(=O)C2CCN(S(=O)(=O)c3cccc(-c4noc(C)n4)c3)CC2)cc1OC	-1	0	2	-1	7
Oc1ccc(Cl)cc1N=Cc1sc2ccccc2c1Cl	1	0	3	-4	-1
Cc1ccc(-n2ncc(C(=O)Nc3ccc4c(c3)OCCO4)c2C2CCN(C(=O)OC(C)(C)C)CC2)cc1C	1	0	-7	-9	-4
Cc1ccc(C(=O)OC2OC(=O)C(Cl)=C2N2CCOCC2)cc1 (stereo unspecified)	1	9	-17	-5	30*
Cc1ccc(NC(=O)CN2C(=O)NC(C)(c3ccc(Cl)cc3)C2=O)cc1 (stereo unspecified)	3	16	-12	-3	12
O=C(O)Cc1ccc(NC(=S)NCc2ccco2)cc1	0	1	-40*	-2	-5
Cc1ccc(C)c(NC(=O)CCCN2C(=O)COc3ccc(C)cc32)c1	-2	1	15	3	-4
O=C(Oc1ccc2c(c1)OCO2)C12CC3CC(CC(C3)C1)C2	-1	2	9	7	-10
O=C(N/N=C/c1ccc(OC(=O)c2ccccc2Cl)cc1)c1cc(O)cc(O)c1	1	2	-7	-2	2
O=C(NCc1ccccc1CN1CCCC1)c1cccc(S(=O)(=O)N2CCCC2)c1	0	3	-13	-2	7
Cc1cccn2c(=O)c(C=Nc3ccc(Cl)cc3)c(NCCO)nc12	0	1	2	-2	7
O=C(Cn1c(=O)oc2cc(S(=O)(=O)N3CCCC3)ccc21)N1CCc2ccccc2C1	0	6	-1	·	-11
CN(CC(=O)Nc1ccc(Cl)cc1)C(=O)c1cccc(S(=O)(=O)NCc2ccccc2)c1	0	2	-9	6	0
CC1(c2ccc(OC(F)F)cc2)NC(=O)N(CC(=O)Nc2ccc(F)cc2)C1=O (stereo unspecified)	7	19	-1	-4	11
CCc1ccc2oc(C(=O)NCc3ccncc3)c(C)c2c1	1	-1	0	-4	3
O=S(=O)(NC1CCCCC1N1CCOCC1)c1ccc(Cl)cc1 (stereo unspecified)	15	0	-12	-4	-2
CN(CC(=O)Nc1ccccc1Cl)C(=O)CCSc1ccc(F)cc1	0	20	5	-5	0
CCOc1ccc(CC(=O)N/N=C(\C)c2cccnc2)cc1	0	9	-36*	-6	-8
CCN(CC)c1ccc2cc(/C(N)=N/NC(=O)c3cccs3)c(=O)oc2c1	25	30*	-11	3	-4
CCC(=O)N1CCN(c2ccc(NC(=O)c3ccc([N+](=O)[O-])o3)cc2)CC1	0	1	4	-4	5
CCN(CC)c1ccc2cc(C(=O)Nc3cccnc3N3CCOCC3)c(=O)oc2c1	4	9	-4	5	9
CC(=O)C1=C(c2ccc(Br)cc2)N(C(C)=O)n2c(nnc2C2CCCCC2)S1	0	-1	·	1	4
CCN1CCN(CCNC(=O)CCc2c(C)c3c(C)nn(-c4ccccc4)c3n(C)c2=O)CC1	1	2	-46*	-17	-4
SMILES	TRHR agonist	D1 ag	D1 antag	D1 potentiator	TRHR PAM
O=C(Nc1cccnc1)c1ccc(COc2ccccc2Br)cc1	0	6	-69*	-3	10
CCc1noc(N)c1C(=O)Nc1ccc(F)c(Cl)c1	-1	1	-36*	-3	-6
Cc1c(OCc2ccccc2)cccc1OCc1ccccc1	1	1	3	-3	-3
O=C(O)Cn1cccc1C(=O)c1ccccc1	13	33*	-16	-2	2
CCCCOc1ccc(C(=O)NCC(=O)NCCOc2ccc(C)cc2)cc1	-1	2	19	0	32*
CC1CC(C)CN(CCCNC(=O)c2cc3c(=O)[nH]c4ccccc4c3n2C)C1 (stereo unspecified)	0	1	7	-3	-2
CC(C)(CO)NCc1c(OCc2ccc(Cl)cc2)ccc2ccccc12	2	35*	2	-18	-7
Cc1ccc(OCCNC(=O)c2cccc(S(=O)(=O)NCc3ccccc3)c2)cc1	0	41*	-35*	-2	8
Cc1cc(C(=O)NCc2ccccc2)c2c(C)nn(-c3cccc(F)c3)c2n1	1	5	3	0	11
O=C(CCNC(=O)C1CCN(S(=O)(=O)c2ccc(F)cc2)CC1)NC1CC1	0	5	-24	2	0
COc1cc(CNCc2ccc(SC)cc2)cc(OC)c1	0	33*	-2	-1	2
CCOC(=O)N1CCC(NC(=O)C2CCN(S(=O)(=O)c3cccc4cccnc34)CC2)CC1	-1	3	-7	-4	-14
CCOC(=O)c1ccc(Nc2sc(C(=O)c3cccc([N+](=O)[O-])c3)c(N)c2C#N)cc1	0	10	-32*	1	2
COCCC(=O)N1CCC(Oc2ccc(C(=O)N(C)CCCC3CCCC3)cc2)CC1	-1	21	-33*	-6	9
O=C(CSc1nccn1Cc1ccco1)Nc1cccc(F)c1	-1	31*!	0	1	1
COc1ccccc1C(=O)Nc1ccc(C(=O)OCc2cc(=O)n3c4c(sc3n2)CCCC4)cc1	1	-1	0	4	-3
COc1ccc(CCCc2nnc(SCC(=O)Nc3ccc(C)c(C)c3)o2)cc1	0	3	-32*!	-3	-4
COc1ccc(-c2csc(NC(=O)C3CCCCN3S(=O)(=O)c3ccccc3)n2)cc1 (stereo unspecified)	0	2	-37*	-4	1
CCN(CC)CCNc1nc(C(F)(F)F)nc2c1nnn2Cc1ccccc1	1	10	-92*	-1	5
COc1cc(NC(=O)CCc2c(C)nc3cc(-c4ccccc4)nn3c2C)cc(OC)c1OC	0	-1	0	-5	5
Cc1ccc(C(=O)N2CCc3cc(CNS(=O)(=O)c4ccc(Cl)s4)ccc32)cc1	0	2	-3	-6	-13
COc1cccc(N2CCN(C(=S)Nc3cccc(C)c3)CC2)c1	-1	8	-4	-1	0
COc1ccccc1OCC(=O)N(Cc1nc(-c2ccccc2)no1)C(C)C	0	1	1	-2	-5
Fc1ccc(-n2cc(-c3ccccc3)c3c(NN4CCOCC4)ncnc32)cc1	-1	1	-33*	-10	0
CC(C)c1ccc(OCC(=O)Nc2ccncc2)cc1	-2	18	-34*	0	-6
CCC(C)[C@H](NC(=O)Nc1cccc(Cl)c1)C(=O)O (stereo partly specified)	0	31*	-12	-2	-12
Cc1onc(-c2ccccc2Cl)c1C(=O)OCn1nnc2ccccc2c1=O	1	2	-50*	-7	1
CCOc1ccc(C2N(c3ccc(Cl)cc3)C(=O)C3CCCN32)cc1OC (stereo unspecified)	1	2	-42*	-4	-1
